Compound activity deposited in PubChem BioAssay by National Center for Advancing Translational Sciences (NCATS).
This is a sample that favours compounds with a hit; in the whole collection about 12% have one here.
HP1b binding inh = HTS for Inhibitors of HP1-beta Chromodomain Interactions with Methylated Histone Tails; Potency, µM (doses to about 114 µM), for inactives: top-dose activity change, negative = inhibition, usual class: inhibitors; 390,000 compounds, 0.56% hits; AlphaScreen HP1-beta / biotin-H3K9me3 peptide binding; Chromobox protein homolog 1 (Homo sapiens), P83916; also: nearly all actives have a fitted effect of over 70% in size
Target sequence (P83916 whole entry, looked up): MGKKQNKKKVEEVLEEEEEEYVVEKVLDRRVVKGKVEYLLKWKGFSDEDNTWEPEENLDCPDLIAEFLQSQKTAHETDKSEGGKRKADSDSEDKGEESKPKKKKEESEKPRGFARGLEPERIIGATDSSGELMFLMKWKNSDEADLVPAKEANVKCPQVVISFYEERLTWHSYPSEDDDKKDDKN
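AlphaScreen: HP1-beta (50 nM) preformed 30 min with biotin-H3(1-18)K9me3 peptide (50 nM) in PBS pH 7.4, 0.01% Tween-20. Compound added for 30 min at RT, then streptavidin donor/nickel chelate acceptor beads (10 ug/mL) for 30 min.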
G9a inh = qHTS Assay for Inhibitors of Histone Lysine Methyltransferase G9a; Histone-lysine N-methyltransferase EHMT2 (Homo sapiens), Q96KQ7; G9a H3K9 monomethylation, AlphaScreen, 2 h; Potency, µM (highest dose often 102 µM), without a hit: at the top dose activity, negative = inhibition, usual class: inhibitors; 350,000 compounds, 8.8% hits; AID 504332, 2011; also: % is scaled to controls: 0 for no effect and ±100 for the full control effect; nearly all actives have a fitted effect of over 75% in size
Target sequence (Q96KQ7 913-1193 limits assumed): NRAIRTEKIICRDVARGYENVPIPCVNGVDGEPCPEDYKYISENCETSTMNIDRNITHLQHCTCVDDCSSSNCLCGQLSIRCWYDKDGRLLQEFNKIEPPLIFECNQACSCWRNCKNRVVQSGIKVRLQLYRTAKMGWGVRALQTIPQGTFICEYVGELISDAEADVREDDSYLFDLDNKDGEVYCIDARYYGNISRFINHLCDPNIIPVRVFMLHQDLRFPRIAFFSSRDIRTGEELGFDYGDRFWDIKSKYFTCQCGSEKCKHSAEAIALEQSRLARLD
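Step 1: enzyme (final 20 nM) with compound, 15 min RT. Step 2: substrate peptide 500 nM and SAM 20 uM, 2 h RT. Step 3: anti-H3K9me1 antibody and AlphaScreen beads, 10 min, then plate read.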
PLK1 PBD block = qHTS for Inhibitors of PLK1-PDB (polo-like kinase 1 - polo-box domain): Primary Screen. Serine/threonine-protein kinase PLK1 (Homo sapiens), P53350. Plk1 PBD binding of FITC phosphopeptide, fluorescence polarization. Potency, µM, for the others: max response, negative = inhibition, most hits filed as inhibitors. 360,000 compounds, 2.8% hits; also: series mostly up to about 57 µM; % is scaled to controls: 0 for no effect and ±100 for the full control effect; nearly all actives have a fitted effect of over 65% in size
BAZ2B block = qHTS Assay for Inhibitors of BAZ2B | AID 504333, 2011 | Potency, µM (series often up to 114 µM), inactives show at the highest dose activity change, negative = inhibition, hits mostly inhibitors | AlphaScreen BAZ2B-H3K14Ac peptide displacement | 360,000 compounds, 4.4% hits; also: % is scaled to controls: 0 for no effect and ±100 for the full control effect; nearly all actives have a fitted effect of over 60% in size
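BAZ2B (50 nM) with biotin-H3(5-23)K14Ac peptide (50 nM) in PBS pH 7.4, 0.01% Tween-20, preformed 30 min, then compound 30 min at room temperature; top concentration 110uM. AlphaScreen streptavidin donor/nickel chelate acceptor beads (10 ug/mL final), 20 min dark, signal read.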
Sfp inh = qHTS Assay for Inhibitors of Bacillus subtilis Sfp phosphopantetheinyl transferase (PPTase). Biochemical Sfp PPTase activity, qHTS. 4'-phosphopantetheinyl transferase ffp (Bacillus subtilis), Q9F4F7. 310,000 compounds, 3.5% hits. Potency, µM, without a hit: largest response in the series, negative = inhibition, actives largely listed as inhibitors. AID 1490, 2009;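 also: the enzyme is Sfp with the accession as filed and its product quenches rhodamine fluorescence; 0% = enzyme reaction without inhibitor and -100% = no enzyme wells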
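Fluorescence-quenching assay with 15 nM Sfp, 5 uM rhodamine-CoA and 12.5 uM BHQ-2-labelled ybbR peptide in pH 7.6 Hepes/MgCl2 buffer. Enzyme was pre-incubated with compound for 15 min at room temperature. Rate was taken from the 30-min fluorescence change (525/598 nm).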
JMJD2A Tudor inh = qHTS Assay for Inhibitors of JMJD2A-Tudor Domain. Potency, µM (titrated, usually from 114 µM), for the others: at the highest dose activity change, negative = inhibition, actives largely listed as inhibitors. Lysine-specific demethylase 4A (Homo sapiens), O75164. AlphaScreen JMJD2A-Tudor / H3K4me3 peptide binding. 390,000 compounds, 4.4% hits; also: % is scaled to controls: 0 for no effect and ±100 for the full control effect; nearly all actives have a fitted effect of over 50% in size
An asterisk follows results filed as active; ? = inconclusive; nt = no result shown; [ ] = remark or other dose. Calls follow the shape of the dose curve; as a rule, active = well fitted curve in the direction sought with a large enough effect; inconclusive = small, poorly fitted or top-dose-only effect, or another doubt; inactive = no such curve, though single readings can be large; an effect the other way counts as inactive or inconclusive. Potency is read from the fitted curve at half-maximal effect.

SMILES	HP1b binding inh	G9a inh	PLK1 PBD block	BAZ2B block	Sfp inh	JMJD2A Tudor inh
Cc1ccc(-n2c(CSc3nc(C)cc(C)n3)n[nH]c2=S)cc1	25.4%	3.98µM*	0.7%	-0.6%	1.8%	25.1µM*
O=C(CN1C(=O)COc2ccc(S(=O)(=O)N3CCOCC3)cc21)NCc1ccccn1	35.2%	nt	-9.0%	16.1%	-2.9%	-13.9%
O=C1C(=Cc2cn(-c3ccccc3)nc2-c2ccc(OCc3ccccc3F)cc2)SC(=S)N1CCS(=O)(=O)O	nt	nt	9.47µM*	nt	nt	nt
Cc1ccc2c(c1)c1cccc3c1n2CCN3CCC(N)=O	?	?	-1.6%	39.8µM*	-3.0%	50.1µM*
Cn1cccc1C(=S)N=P(C1CCCCC1)(N1CCOCC1)N1CCOCC1	?	8.91µM*	-29.5%	-27.8%	-27.7%	35.5µM*
O=C(C1=C[C@H](c2csc3ccccc23)C[C@H](OCCCCO)O1)N1CCN(Cc2ccccc2)CC1	5.3%	?	8.5%	50.1µM*	?	?
CCOC(=O)c1c(NC(=O)C(Sc2ccccc2)c2ccccc2)sc(C(N)=O)c1C (stereo unspecified)	22.2%	7.94µM*	?	10.9%	-6.7%	-6.3%
Fc1ccc(CN2CCc3nc(N4CCN(c5ccccc5F)CC4)ncc3C2)c(F)c1	12.7%	7.9%[59 µM]	nt	-8.8%	nt	-9.3%
OCc1cc(CO)c(O)c(CCc2ccccc2)n1	63.3%	-20.7%	-2.2%	-6.7%	4.4%	-4.4%
Cc1ccc(C(=O)Nc2ccc(Cl)c(-c3nc4ncccc4o3)c2)c(C)c1	37.7%	10.7%[59 µM]	nt	0.2%	nt	-1.4%
Cc1cccc(NNC(N)=S)c1	-15.6%	39.8µM*	-14.8%	?	14.1µM*	-18.9%
Nc1c(C(=O)N/N=C/c2ccc(Cl)cc2)cnn1-c1ccccc1	13.8%	-3.2%	-0.2%	-11.6%	23.1%	-18.3%
CNC(=S)N1N=C(c2ccc(C)cc2)CC1c1ccc(OC)cc1 (stereo unspecified)	31.3%	8.2%[0.501 µM]	-4.2%	-34.7%	1.7%	-15.2%
OC(COc1ccc2c(c1)OCO2)CN1CCN(c2ccccc2)CC1 (stereo unspecified)	1.7%	50.1µM*	-9.3%	-37.8%	?	?
CC1(C)CC(N=c2cc(-c3ccccc3)oc3ccc(Cl)cc23)CC(C)(C)N1	19.2%	70.8µM*	1.2%	?	-29.9%	-23.4%
Cc1ccc(CN2CCCn3nc(C(=O)NCc4ccc(N(C)C)cc4)cc3C2=O)cc1	0.2%	14.1µM*	nt	?	nt	?
Cc1cccc(NC(=S)c2nc3ccccc3s2)c1	28.2µM*	nt	1.2%	8.91µM*	1.6%	50.1µM*
Cc1ccc2c(c1)N(C(=O)CCC(=O)NCc1cccc(F)c1)CC(C)O2 (stereo unspecified)	26.0%	-5.5%[59 µM]	nt	-0.7%	nt	-18.9%
O=C(NCCCN1CCCCC1)c1cc(Sc2ccc(Cl)cc2)nc2ccccc12	11.6%	-5.0%[59 µM]	nt	-10.2%	nt	-22.0%
c1ccc2c(c1)ncc1cccn12	19.5%	24.3%[59 µM]	-14.2%	8.0%	2.8%	-12.5%
O=C(COc1ccc(/C=N/NC(=O)c2ccncc2)cc1)Nc1ccc([N+](=O)[O-])cc1	18.8%	20.0%[59 µM]	-11.8%	-1.7%	25.7%	?
COc1cc(C=C2C(=O)OC(C)(C)OC2=O)cc(Cl)c1OCC(=O)Nc1ccccc1	-17.2%	-3.4%	?	-25.1%	21.8%	?
CC(=O)c1cccc(-c2ccnc3c2CC(C(=O)Nc2ccc(Cl)c(C(F)(F)F)c2)O3)c1 (stereo unspecified)	nt	nt	0.3%	nt	nt	nt
CCN(CC)c1ccc(CNc2nc3ccccc3n2CCN2CCCCC2)cc1	?	25.1µM*	-3.3%	14.1µM*	3.2%	39.8µM*
COc1ccc(C(=O)NCCCCCC(=O)N/N=C/c2ccco2)cc1OC	19.2%	-8.1%	-5.6%	1.0%	-5.2%	-14.3%
SMILES	HP1b binding inh	G9a inh	PLK1 PBD block	BAZ2B block	Sfp inh	JMJD2A Tudor inh
O=C(OCc1c(F)cccc1Cl)c1cccnc1Cl	42.4%	56.4%	-1.3%	36.0%	9.5%	33.6%
CC(C)(C)OC(=O)NS(=O)(=O)Nc1ccccc1Br	-5.5%	nt	nt	nt	0.5%	35.5µM*
COCCCNC(=S)NNC(=S)Nc1ccc(F)cc1F	-13.2%	2.51µM*	-13.1%	?	79.4µM*	1.58µM*
COc1ccc(N2C(=O)[C@@H]3C(c4cccnc4)=NO[C@@H]3C2=O)cc1	26.4%	nt	-15.8%	-20.2%	79.4µM*	-35.1%
Cc1c(C(=O)N(C)c2cccc(C(F)(F)F)c2)sc2nc3n(c(=O)c12)CCCCC3	82.9%	14.1µM*	nt	31.6µM*	nt	?
COc1cccc(C2NC(=S)NC(C)=C2C(=O)c2ccccc2)c1OC (stereo unspecified)	42.7%	22.4µM*	4.5%	?	8.0%	-24.3%
Cc1ccc(Nc2ccc3cc(S(=O)(=O)N4CCC(C)CC4)ccc3n2)c(Cl)c1	55.0%	15.8µM*	nt	-7.4%	nt	20.1%
Cc1cc(C([O-])=C(C(=S)Nc2ccc(F)cc2)[n+]2ccccc2)c(C)n1-c1ccc(F)cc1	50.1µM*	nt	-4.1%	nt	nt	nt
CCOC(=O)c1ccccc1NC(=O)Cc1c(C(=O)O)c(C)cn1C	9.4%	1.1%[59 µM]	nt	-13.8%	nt	-22.7%
COCCn1c(Cc2ccccc2)nnc1SCc1ccc([N+](=O)[O-])cc1	26.1%	?	-8.0%	-28.0%	7.5%	-11.9%
COc1cc(/C=C2\SC(N)=NC2=O)ccc1OCC(=O)Nc1ccc(C)cc1	14.4%	-4.1%[59 µM]	3.1%	-36.8%	-4.0%	-18.8%
CCOc1ccc(C(=O)CCC(=O)Nc2ccc(C)cn2)cc1	9.5%	-5.4%	-10.7%	-0.5%	nt	-17.8%
CCn1nc(C)cc1-c1n[nH]c(=S)n1N	?	2.82µM*	-3.4%	?	44.7µM*	8.91µM*
CCc1ccc(-c2nn(-c3cc(Cl)ccc3[N+](=O)[O-])c(=O)c3ccccc23)cc1	28.3%	?	-3.0%	-10.6%	2.5%	-9.3%
COc1ccc(-c2nn3c(COc4ccccc4)nnc3s2)cc1OC	-5.5%	?	?	-2.4%	?	7.2%
